“And” between values parts separate entries of the source, which are not always exact repeats. Equal entries are not always repeated. Inconclusive results are not listed. Where a structure was tested more than once in an assay, its records may differ in their call. The source made the active and inactive calls. Calls follow the shape of the dose curve; as a rule, active = well fitted curve in the direction sought with a large enough effect; inconclusive = small, poorly fitted or top-dose-only effect, or another doubt; inactive = no such curve, though single readings can be large; an effect the other way counts as inactive or inconclusive.
Assays:
[1] = Viability qHTS for spleen associated tyrosine kinase inhibitor (SYKi) naive MV4-11 cells (AID 1963823); also: nearly all actives have a fitted effect of over 40% in size
In short: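 Seeding of 500 SYKi-naive MV4-11 cells per well onto pre-dispensed compounds preceded a 72 hr incubation at 37 C. Luminescent CellTiter-Glo signal, read after 10 min at room temperature, reflected viable cells.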

[2] = Viability qHTS for spleen associated tyrosine kinase inhibitor (SYKi) drug resistant MV4-11 cells (AID 1963824); also: nearly all actives have a fitted effect of over 35% in size
In short: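 CellTiter-Glo luminescence, read 10 min after reagent addition, reports viability after a 72 hr compound exposure. Cells are an MV4-11 line made resistant to SYK inhibition, seeded at 500 per well onto compound-containing plates.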

[3] = Quantitative highthroughput screen to assess conditional lethalithy of NOMO1 cells grown in RPMI1640 with untreated serum (RPMI+s) (AID 1963876); also: nearly all actives have a fitted effect of over 35% in size;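 as to Viability: 100% = DMSO wells and 0% = empty wells without cells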
In short: (§1)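 Each medium arm—HPLM with 10% dialyzed FBS, or RPMI1640 with 5 mM glucose and 10% untreated or dialyzed FBS—was screened against an 11-point, 3-fold compound titration for 48 h at 37 °C, with CellTiter-Glo luminescence as endpoint.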

[4] = Quantitative highthroughput screen to assess conditional lethalithy of NOMO1 cells grown in Human Plasma-Like Medium with dialyzed fetal bovine serum (HPLM+ds) (AID 1963878); also: nearly all actives have a fitted effect of over 35% in size;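 as to Viability: 100% = DMSO wells and 0% = empty wells on each plate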
In short: as §1

[5] = Quantitative highthroughput screen to assess conditional lethalithy of SEM cells grown in RPMI1640 with dialyzed fetal bovine serum (RPMI+ds) (AID 1963884); also: nearly all actives have a fitted effect of over 35% in size;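 as to Viability: series mostly up to about 46 µM; 100% = DMSO control wells and 0% = empty wells without cells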
In short: as §1

[6] = Cellular viability qHTS for adrenocortical cancer (ACC) cell line SW-13 (AID 1963989); details: SW-13 ACC cells viability, CellTiter-Glo, 48 h; activity (max response): stronger effect = lower value; also: nearly all actives have a fitted effect of over 65% in size;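 as to activity (max response): cells grown in serum-free medium with ITS supplement; % is scaled to controls: 0 for no effect and ±100 for the full control effect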
In short: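 48 h treatment, SW-13 in ITS/DMEM serum-free; doses up to 46 uM; readout CellTiter-Glo luminescence; curve fit four-parameter logistic.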

[7] = Cellular viability qHTS for adrenocortical cancer (ACC) cell line NCI-H295R (AID 1963990); also: nearly all actives have a fitted effect of over 60% in size
In short: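 Compound titrations (up to 46 uM final) are applied to NCI-H295R cultures for 48 h at 37C. Viable cell number is estimated by CellTiter-Glo signal, normalised to DMSO and doxorubicin controls.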

[8] = Quantitative highthroughput screen to assess conditional lethalithy of SEM cells grown in Human Plasma-Like Medium with dialyzed fetal bovine serum (HPLM+ds) (AID 1963882); also: nearly all actives have a fitted effect of over 35% in size; as to Viability: series mostly up to about 46 µM
In short: as §1

[9] = Quantitative highthroughput screen to assess conditional lethalithy of P12 Ichikawa cells grown in Human Plasma-Like Medium with dialyzed fetal bovine serum (HPLM+ds) (AID 1963879); details: Potency: viability; also: nearly all actives have a fitted effect of over 35% in size; as to Viability: series mostly up to about 46 µM
In short: as §1

[10] = Quantitative highthroughput screen to assess conditional lethalithy of P12 Ichikawa cells grown in RPMI1640 with dialyzed fetal bovine serum (RPMI+ds) (AID 1963880); details: Potency: P12-Ichikawa viability; also: nearly all actives have a fitted effect of over 35% in size;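 as to Viability: 100% = DMSO wells and 0% = empty wells on each plate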
In short: as §1

[11] = Quantitative highthroughput screen to assess conditional lethalithy of P12 Ichikawa cells grown in RPMI1640 with untreated serum (RPMI+s) (AID 1963881); details: Potency: viability; also: nearly all actives have a fitted effect of over 35% in size;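 as to Viability: series mostly up to about 46 µM; 100% = DMSO wells and 0% = empty wells without cells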
In short: as §1

[12] = Quantitative highthroughput screen to assess conditional lethalithy of SEM cells grown in RPMI1640 with unreated serum (RPMI+s) (AID 1963883); also: nearly all actives have a fitted effect of over 35% in size;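 as to Viability: 100% = DMSO wells and 0% = empty wells without cells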
In short: as §1
Potency is read from the fitted curve at half-maximal effect.

| Structure (SMILES) | Potency [1] | Potency [2] | Potency [3] | Potency [4] | Potency [5] | activity (max response) [6] | Potency [7] | Potency [8] | Potency [6] | Potency [9] | Potency [10] | Potency [11] | Potency [12] |
| --- | --- | --- | --- | --- | --- | --- | --- | --- | --- | --- | --- | --- | --- |
| O=c1c(O)c(-c2ccc(O)c(O)c2)oc2cc(O)ccc12 | 13.2 µM (active) | 5.8 µM (active) and 9.34 µM (active) | inactive | inactive | 23.5 µM (active) | 0.454% (inactive) | inactive |  |  |  |  |  |  |
| NC(=O)[C@@H](CCC(F)(F)F)N(Cc1ccc(-c2ncon2)cc1F)S(=O)(=O)c1ccc(Cl)cc1 | 20.9 µM (active) | 18.6 µM (active) | inactive | 20.9 µM (active) | 18.7 µM (active) |  |  | 23.5 µM (active) | 28.2 µM (active) |  |  |  |  |
| CCc1c2c(nc3ccc(OC(=O)N4CCC(N5CCCCC5)CC4)cc13)-c1cc3c(c(=O)n1C2)COC(=O)[C@]3(O)CC | 2.99 µM (active) and 263 nM (active) | 2.66 µM (active) and 296 nM (active) | 2.96 µM (active) |  | 1.48 µM (active) |  |  | 2.35 µM (active) | 3.66 µM (active) and 3.55 µM (active) | 1.18 µM (active) | 1.18 µM (active) | 0.833 µM (active) | 1.87 µM (active) |
| N#CC[C@H](C1CCCC1)n1cc(-c2ncnc3[nH]ccc23)cn1 | 8.2 µM (active) | 20.6 µM (active) | 14.8 µM (active) | 7.43 µM (active) |  | -17.5% (inactive) |  |  |  |  |  |  |  |
| Clc1ccc(C(Cn2ccnc2)OCc2c(Cl)cccc2Cl)c(Cl)c1 (stereo not given) | 16.8 µM (active) and 8.33 µM (active) | 21.1 µM (active) and 8.33 µM (active) | inactive | inactive | inactive |  | 25.1 µM (active) |  |  | inactive |  |  | inactive |
| CC(C)=CC[C@@H](O)C1=CC(=O)c2c(O)ccc(O)c2C1=O | 5.25 µM (active) | 2.63 µM (active) | 1.66 µM (active) |  |  |  |  | inactive |  | 9.35 µM (active) | 13.2 µM (active) | 10.5 µM (active) |  |
| COc1cc(N2CCC(N(C)C)CC2)ccc1Nc1ncc(Cl)c(Nc2ccccc2P(C)(C)=O)n1 | 0.0661 µM (active) | 116 nM (active) and 148 nM (active) | 2.63 µM (active) | 1.05 µM (active) |  |  | 8.91 µM (active) |  | 2 µM (active) | 0.933 µM (active) |  | 2.09 µM (active) |  |
| Nc1ccn([C@@H]2O[C@H](CO)[C@@H](O)[C@H]2O)c(=O)n1 | inactive | inactive | 0.0743 µM (active) | 0.0166 µM (active) | inactive | 10.2% (inactive) | inactive |  |  |  |  | inactive |  |
| CN(C)c1ccc(-c2nc3ncc(Cl)c(N4CCN(CC(=O)Nc5nccs5)CC4)c3[nH]2)cc1 | 0.257 µM (active) | 0.645 µM (active) | inactive | 18.7 µM (active) |  | -12.9% (inactive) | inactive |  |  | inactive | inactive | inactive |  |
| Nc1[nH]nc2nnc(-c3c(-c4ccccc4)nn4ccccc34)cc12 | 9.2 µM (active) | 16.4 µM (active) | 1.48 µM (active) |  |  | -4.73% (inactive) | inactive | 23.5 µM (active) |  | 8.33 µM (active) | 13.2 µM (active) | 7.43 µM (active) | 23.5 µM (active) |
| CCc1cc(-c2n[nH]c(C)c2-c2ccc3c(c2)OCCO3)c(O)cc1O | 2.35 µM (active) | 4.17 µM (active) | 9.35 µM (active) | 11.8 µM (active) |  |  | 15.8 µM (active) |  | 14.1 µM (active) |  |  |  |  |
| Cc1ccccc1N1C(=O)c2cc(S(N)(=O)=O)c(Cl)cc2NC1C (stereo not given) | inactive | inactive | inactive | inactive | inactive | 17.3% (inactive) | inactive | inactive |  | inactive | inactive | inactive | inactive |
| CCCCCCCCCC(=O)N[C@@H](Cc1c[nH]c2ccccc12)C(=O)N[C@H](CC(N)=O)C(=O)N[C@@H](CC(=O)O)C(=O)N[C@@H]1C(=O)NCC(=O)N[C@@H](CCCN)C(=O)N[C@@H](CC(=O)O)C(=O)N[C@H](C)C(=O)N[C@@H](CC(=O)O)C(=O)NCC(=O)N[C@H](CO)C(=O)N[C@@H]([C@@H](C)CC(=O)O)C(=O)N[C@@H](CC(=O)c2ccccc2N)C(=O)O[C@@H]1C | inactive | 68.5 nM (active) and inactive | inactive | inactive | inactive | 12.9% (inactive) | inactive | inactive |  | inactive | inactive |  | inactive |
| O=C(C1CCCCC1)N1CC(=O)N2CCc3ccccc3C2C1 (stereo not given) | inactive | inactive | inactive | inactive |  | -9.94% (inactive) and -6.75% (inactive) |  |  |  |  |  |  | 0.332 µM (active) |
| COc1cc2c(cc1OC)[C@@H]1C(=O)c3ccc4c(c3O[C@@H]1CO2)C=CC(C)(C)O4 | 103 nM (active) and 93.4 nM (active) | 146 nM (active) and 166 nM (active) | 23.5 µM (active) | 20.9 µM (active) | 16.6 µM (active) |  | 20 µM (active) |  | 0.178 µM (active) | 18.7 µM (active) | 18.7 µM (active) | 6.62 µM (active) | 2.64 µM (active) |
